Measurements published in PubChem BioAssay (NCI).
Values joined by “and” are separate entries in the source; they are usually repeats but may differ in a detail not shown here. Identical values can stand only once. The panel holds about 83,000 compounds, 20% with a hit somewhere; the sample as a whole holds those more often.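 Treatment: one concentration, 48 hours, 96-well format. Scoring: percent growth, with anything below 10 considered active.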 Unmarked numbers belong to inactive results. Active and inactive are the calls of the source.

Each compound was assayed on OVCAR-8 ovarian (assay: NCI-60 one-dose screen, 48 h (100 = growth as untreated, 0 = no growth, -100 = all killed)). Conditions: 10 µM.
Procedure: Growth inhibition of the OVCAR-8 human tumor cell line is measured as a screen for anti-cancer activity. Cells are grown in 96 well plates and exposed to the test compound for 48 hours. Compounds are tested at a single concentration, which is 10^-5 M for most compounds. The reported endpoint is percent growth (GI% or GIPRCNT), where numbers from 0 - 100% represent growth inhibition, and numbers from -100% - 0 represent cell death. For example, a value of 40 represents 60% growth inhibition. A value of 0 means no net growth occurred over the course of the experiment. A value of -40 indicates 40% of cells at the beginning of the experiment died by the end of the experiment. A value of -100 means all cells are dead at the end of the experiment.
NCI-60 Human Tumor Cell Lines Screen was performed using the standard one-dose NCI protocol, which is described in more detail at https://dtp.cancer.gov/discovery_development/nci-60/default.htm.
Compounds with GIPRCNT values below 10 were considered active. Activity score was based on GIPRCNT using the following formula: […]
Score is 0 for GIPRCNT values of 100 or above, 50 for GIPRCNT values of 0, and 100 for GIPRCNT values of -100.

| SMILES | growth |
| --- | --- |
| CN(C)C(=O)c1ccc(SC(=S)NCc2ccccc2)cc1 | 106% |
| O=C(Nc1cccc(Br)c1)Oc1cccc2cccnc12 | 102% |
| O=C(O)c1c(Cl)c(Cl)c(Cl)c(Cl)c1-c1c2cc(I)c(=O)c(I)c-2oc2c(I)c(O)c(I)cc12 | 107% and 105% and 91.4% |
| COc1ccc(-c2cscc2N)cc1 | 77.6% |
| O=C(Nc1c(Cl)cccc1Cl)Oc1cccc2cccnc12 | 27% |

Same assay, conditions: 10 µM unless noted

| SMILES | growth |
| --- | --- |
| C[n+]1c(/C=C/c2ccc([N+](=O)[O-])cc2)ccc2ccccc21 | 91.3% |
| CC1(C)CC([P+](c2ccccc2)(c2ccccc2)c2ccccc2)=NN1 | 32.3% |
| C/C=C1\SC(=S)NC1=O | 103% |
| CCC(CC)COC(=O)c1ccc(O)c(O)c1 | 59.9% |
| S=C(NCCNC(=S)[S][Sn]([c]1ccccc1)([c]1ccccc1)[c]1ccccc1)[S][Sn]([c]1ccccc1)([c]1ccccc1)[c]1ccccc1 | -99.2% (active) |
| Oc1c(Cl)cc(Cl)c2cccnc12 | 41.2% |
| CCC(c1cccc(O)c1)C(CC)c1cccc(O)c1 (stereo not given) | 85.6% |
| N#CSCc1c(Cl)cccc1Cl | 100% |
| CC1=CC(O)C2CC1C2(C)C (stereo not given) | 105% and 104% |
| CNC(=O)N/N=C/c1ccc([N+](=O)[O-])o1 | 96.5% |
| Oc1c(Cl)c2ccccc2c2ccccc12 | 98.4% |
| CNc1ccc(N)cc1 | 113% |
| CN(C)c1ccc(N=Nc2cccc3ccccc23)cc1 | 94.8% |
| Nc1nc(N)c2c(ccc3c2ccn3Cc2cccc([N+](=O)[O-])c2)n1 | -54.4% (active) |
| Cc1ccnc2c1ccc1c(C)ccnc12 | 12.1% |
| NC1=CC(=O)c2ccccc2C1=O | 85.3% |
| NC(N)=N/N=C/c1ccc([N+](=O)[O-])o1 | 79.7% |
| O=C1c2cccnc2-c2nccc3c2c1nc1cc(Br)ccc13 | -41.9% (active) |
| Nc1ccc(SSc2ccc(N)cc2)cc1 | 88% |
| C1=C(c2ccccc2)C(c2ccc(OCCN3CCCCC3)cc2)Oc2ccccc21 (stereo not given) | 77% |
| OC(CNc1ccnc2cc(Cl)ccc12)CNc1ccnc2cc(Cl)ccc12 | 52.5% |
| S=C(N/N=C/c1ccccn1)Nc1ccccn1 | 14.2% |
| CCN(CC)CC(C)(C)C(=O)/C=C/c1ccc(Cl)c(Cl)c1 | -21.6% (active) |
| CN(C)c1ccc(C(=C2C=CC(=[N+](C)C)C=C2)c2ccc(N(C)C)cc2)cc1 (tested in a mixture with another compound) | -23.2% (active) |
| CCC(=O)Sc1ccccc1C(=O)Nc1ccc(Cl)cc1 | 78.8% |
| CCCCCCCCCCCCCCCCOP(=O)([O-])OCC[N+](C)(C)C | 59.6% |
| O=C1N[C@H]2[C@H](CS[C@H]2CCCCC(=O)N(CCP(c2ccccc2)c2ccccc2)CCP(c2ccccc2)c2ccccc2)N1 | 95.1% |
| CCOC(=O)c1c(C)[nH]c(CO)c1C | 101% |
| O=C(Nc1cccc(Br)c1)Oc1ccc(Cl)c2cccnc12 | 16% [100 µM] |
| O=C(Nc1ccccc1)c1cc(Cl)ccc1O | 44.9% |

Same assay, conditions: 100 µM

| SMILES | growth |
| --- | --- |
| CN(C)C(=O)c1ccc(SC(=S)NCc2ccccc2)cc1 | -6.08% (active) |
| O=C(Nc1cccc(Br)c1)Oc1cccc2cccnc12 | 11% |
| O=C(O)c1c(Cl)c(Cl)c(Cl)c(Cl)c1-c1c2cc(I)c(=O)c(I)c-2oc2c(I)c(O)c(I)cc12 | -13.2% (active) |
| COc1ccc(-c2cscc2N)cc1 | 48.9% |
| O=C(Nc1c(Cl)cccc1Cl)Oc1cccc2cccnc12 | 10.2% |
